# Laboratory results taken from ChEMBL document CHEMBL3988442, “University of Dundee, Small-Polar-MMV Screening Library” (2021).
# Target: T1, Methionyl-tRNA synthetase, putative (Leishmania donovani (strain BPK282A1)) (UniProt E9BF75)
# T1 sequence (whole entry): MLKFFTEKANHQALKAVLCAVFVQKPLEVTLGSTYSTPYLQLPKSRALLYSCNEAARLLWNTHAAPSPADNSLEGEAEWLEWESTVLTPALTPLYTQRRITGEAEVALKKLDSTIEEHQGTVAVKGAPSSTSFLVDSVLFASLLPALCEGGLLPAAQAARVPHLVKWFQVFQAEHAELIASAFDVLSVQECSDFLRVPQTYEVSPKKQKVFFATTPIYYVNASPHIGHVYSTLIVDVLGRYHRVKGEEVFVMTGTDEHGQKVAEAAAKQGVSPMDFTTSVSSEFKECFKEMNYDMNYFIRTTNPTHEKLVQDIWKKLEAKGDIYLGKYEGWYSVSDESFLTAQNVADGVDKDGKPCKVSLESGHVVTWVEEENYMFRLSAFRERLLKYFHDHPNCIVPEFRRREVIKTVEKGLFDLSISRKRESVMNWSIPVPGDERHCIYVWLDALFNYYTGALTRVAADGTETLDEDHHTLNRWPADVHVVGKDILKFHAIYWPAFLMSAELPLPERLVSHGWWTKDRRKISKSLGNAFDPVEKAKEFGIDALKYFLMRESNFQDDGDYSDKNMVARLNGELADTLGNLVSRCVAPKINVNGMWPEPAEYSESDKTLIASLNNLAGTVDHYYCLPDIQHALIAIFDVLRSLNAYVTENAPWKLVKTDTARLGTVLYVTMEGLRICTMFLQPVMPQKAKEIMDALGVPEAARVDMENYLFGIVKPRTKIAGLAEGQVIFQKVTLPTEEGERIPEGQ
# Test: Leishmania donovani Methionine tRNA synthetase (LdMetRS):v7. Dose response assay
# Type: functional
# Design: conc 80 nM, time 150 minutes
compound,measurement,setting,value
CC(C)C[C@H](N)COc1cccc(F)c1Oc1ccc(Cl)cc1,PXC50,"BOTTOM 2.189725924, HILLSLOPE 1.340429131, MAX_EFFECT 78.50287908, TOP 100.0",4.39
same,PXC50,"BOTTOM 6.665693755, HILLSLOPE 1.000390525, MAX_EFFECT 63.08724832, TOP 89.83359252",4.34
same,PXC50,"BOTTOM 8.555350196, HILLSLOPE 1.300138335, MAX_EFFECT 82.32235702, TOP 100.0",4.4
same,PXC50,"BOTTOM 9.084234051, HILLSLOPE 1.282962904, MAX_EFFECT 79.16666667, TOP 100.0",4.36
same,PXC50,"BOTTOM -2.40342641, HILLSLOPE 1.582156808, MAX_EFFECT 66.8261563, TOP 100.0",4.18
Cc1cc(C)n(-c2nc(NCCCO)c3c4c(sc3n2)CCCC4)n1,PXC50,"BOTTOM 0.694327114, HILLSLOPE 1.749821258, MAX_EFFECT 87.74703557, TOP 100.0",4.43
same,PXC50,"BOTTOM 1.783825543, HILLSLOPE 1.533717892, MAX_EFFECT 94.44444444, TOP 106.8963367",4.59
same,PXC50,"BOTTOM 1.928318756, HILLSLOPE 2.074005498, MAX_EFFECT 78.73015873, TOP 100.0",4.27
same,PXC50,"BOTTOM 4.876612539, HILLSLOPE 1.662902224, MAX_EFFECT 88.59060403, TOP 97.50762335",4.61
same,PXC50,"BOTTOM 5.143035966, HILLSLOPE 1.849282201, MAX_EFFECT 96.18717504, TOP 100.0",4.48
Oc1ccc(N(CCc2ccccc2)CCn2cncn2)cc1,PXC50,"BOTTOM 3.490457709, HILLSLOPE 3.448426001, MAX_EFFECT 80.53691275, TOP 87.69859371",4.3
same,PXC50,"BOTTOM 4.951266088, HILLSLOPE 3.910237354, MAX_EFFECT 63.19444444, TOP 100.0",4.05
same,PXC50,MAX_EFFECT 6.53907496,< 4
same,PXC50,MAX_EFFECT 12.85988484,< 4
same,PXC50,MAX_EFFECT 66.72443674,< 4
